The values that follow come from PubChem BioAssay (NCI).

The panel holds about 83,000 compounds, 20% with a hit somewhere; the sample as a whole holds those more often.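 For each line, cells grew in 96-well plates with the test compound present at a single concentration for 48 hours.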 Values without a mark were called inactive. The source made the active and inactive calls.

The subject of this assay is SK-MEL-5 melanoma. Nature of the assay: NCI-60 one-dose screen, 48 h (100 = growth as untreated, 0 = no growth, -100 = all killed). The following applies: 10 µM unless noted. The protocol: Growth inhibition of the SK-MEL-5 human tumor cell line is measured as a screen for anti-cancer activity. Cells are grown in 96 well plates and exposed to the test compound for 48 hours. Compounds are tested at a single concentration, which is 10^-5 M for most compounds. The reported endpoint is percent growth (GI% or GIPRCNT), where numbers from 0 - 100% represent growth inhibition, and numbers from -100% - 0 represent cell death. For example, a value of 40 represents 60% growth inhibition. A value of 0 means no net growth occurred over the course of the experiment. A value of -40 indicates 40% of cells at the beginning of the experiment died by the end of the experiment. A value of -100 means all cells are dead at the end of the experiment.
NCI-60 Human Tumor Cell Lines Screen was performed using the standard one-dose NCI protocol, which is described in more detail at https://dtp.cancer.gov/discovery_development/nci-60/default.htm.
Compounds with GIPRCNT values below 10 were considered active. Activity score was based on GIPRCNT using the following formula: […]
Score is 0 for GIPRCNT values of 100 or above, 50 for GIPRCNT values of 0, and 100 for GIPRCNT values of -100.
For the molecule `CCN(CC)Cc1cccc(C(=O)OC)c1`, the growth is 97.1%.
Consider `Cc1ccc2[nH]c(=O)c3c(c2c1)OC(N)=C(C#N)C31c2cc(Br)ccc2-c2ccc(Br)cc21`, for which the growth is 56%.
Take `Cc1ccc(NS(=O)(=O)c2ccc3c(c2)C(=O)CC(c2ccc(C(=O)C(C)C)cc2)N3)cc1C` (stereo not given): the growth is -10.4% (active).
As for `COc1cccc(Nc2nccc(Nc3ccc4[nH]ncc4c3)n2)c1`, the figure is -83.6% (active).
In the case of `N#Cc1c(-c2ccccc2)cc(-c2ccc(Nc3nc(Nc4ccc(F)cc4)nc(Nc4ccc(F)cc4)n3)cc2)nc1N` it was 92%; in that of `O=[N+]([O-])c1ccc(Sc2cccc[n+]2[O-])c2nonc12`, 72.3%.
As for `COCCN(C(=O)c1ccc(F)cc1F)c1c(N)n(Cc2ccccc2)c(=O)[nH]c1=O`, the figure is 108%; as for `CCOc1c(C#N)nnc2c(C#N)c(NC(=O)c3ccccc3)nn12`, 99.4%; as for `N#Cc1c(-c2cccc(Cl)c2)cc(-c2cccc(Cl)c2)[nH]c1=O`, 64.9%.
For the molecule `Cc1nn(-c2ccccc2)c2nc3c(c(-c4ccc(Cl)cc4)c12)CNC1(CCSCC1)N3`, the growth was 99.1%.
In the case of `CC1(C)CC(=O)C2=C(C1)N(c1ccc(OC(F)(F)F)cc1)C(N)=C(C#N)C2c1ccc(Cl)cc1` (stereo not given) it was 93.8%.
As for `CC1OC(O[C@H]2/C=C/C=C/C=C/C=C/C=C/C=C/C=C/[C@H](C)[C@@H](O)[C@@H](C)[C@H](C)OC(=O)CC(O)CC(O)CCC(O)C(O)CC(O)C[C@]3(O)C[C@H](O)C(C(=O)O)C(C2)O3)C(O)[C@H](N)C1O` (stereo not given in full), the figure is 35.9%; as for `COc1ccc(C2C(c3nn[nH]n3)=C(N)Oc3c2ccc2ccccc32)cc1` (stereo not given), 57.5%.
In the case of `Cc1cc(O)c(C2=NN(c3ccc(S(N)(=O)=O)cc3)C(c3ccccc3Cl)C2)cc1Cl` (stereo not given) it was 36.5%; in that of `O=C(NCCc1ccc(O)c(O)c1)C12CC3CC(CC(C3)C1)C2`, 96%.
In the case of `CC(=O)OC1CCC2(C)C(=CC3C4CCC(=O)C4(C)CCC32)C1` (stereo not given), the growth was 105%.
For the molecule `NS(=O)(=O)c1cnccc1Sc1ccncc1S(N)(=O)=O`, the growth was 105%.
In the case of `COc1cc(C2NC(=O)c3ccccc3N2)ccc1OCCCCCOc1c(OC)cc(C2=NOC(c3cc(OC)c(OC)c(OC)c3)C2)cc1OC` (stereo not given) it was -2.4% (active); in that of `CCc1ccccc1-n1c(N)c(C#N)c(-c2ccc(N(C)C)cc2)c(C#N)c1=O`, 86.5%; in that of `c1c[nH]c(CNC2CCCCC2)c1`, 118%.
As for `COc1cccc(C(=O)NCCCNc2cc(-c3cn(-c4ccccc4)nc3-c3cccc(OC)c3)ccn2)c1`, the figure is 9.17% (active); as for `COc1ccc(Cl)cc1NC(=O)C(Br)C(Br)C(=O)O` (stereo not given), -82.2% (active).
As for `COC(=O)/C=C1\S/C(=N\NS(=O)(=O)c2ccc(C)cc2)N(c2ccccc2)C1=O`, the figure is 100%; as for `COc1ccc(/C=N/C2=C(C#N)C(c3ccc(OC)cc3)c3ccc4ccccc4c3O2)cc1` (stereo not given), 70.4%; as for `COc1ccc(-c2nc(SCCC(C)C)nc(N/N=C\c3cccc(Cl)c3)c2C#N)cc1`, 96%.
With `COC(=O)c1c2c(c(C)[n+]([O-])c1C)C(=O)C(NCc1ccc(F)c(Cl)c1)=CC2=O`, the growth is -71.6% (active).
As for `NC(N)=Nc1nc2ccccc2n2c1nc1ccccc12`, the figure is 58.6%; as for `N#C/C(=C/C=C/c1cccc(Cl)c1)S(=O)c1ccccc1` (stereo not given), -70.5% (active); as for `CC(C)C(=O)Nc1n[nH]c2cc(-c3cccc(NS(=O)(=O)C4CC4)c3)ccc12`, 24.5%.
In the case of `CC(C)(C)CC(C)(C)Nc1c(-c2ccncc2)nc2cnccn12`, the growth is 99.4%.
For the molecule `Oc1c(CN2CCCC2)cc(COCc2ccc(Br)cc2)c2cccnc12`, the growth was -15.1% (active).
In the case of `COc1ccc(/C=C/c2c(C(=O)/C=C/c3ccc(F)cc3)c(C)nc3ccccc23)cc1` it was 63.4%.
For the molecule `C[C@H]1[C@H]2[C@H]3CC[C@@H]4[C@@]5(C)C/C(=C/c6ccco6)C(=O)C(C)(C)[C@@H]5CC[C@@]4(C)[C@]3(C)CC[C@]23CO[C@]1(C)[C@@H](C(=O)/C=C\c1ccco1)C3`, the growth was 55.7%.
In the case of `Cc1ccccc1NC(=O)N/C(N)=N/c1nc(C)c(C)s1` it was 40.5%.
For `NC(=O)c1ccc[n+](Cc2ccc(Cl)cc2Cl)c1`, the growth was 97.6%.
As for `Cc1cc(NCc2cc(Nc3ccnc4cc(Cl)ccc34)ccc2F)nc(N2CCCC2)n1`, the figure is -94.2% (active); as for `Cc1cccc(NC(=O)N/C(N)=N/c2nc(C)c(C)s2)c1`, 59.2%.
As for `Nc1ccc2c(c1)c(N)nn2C(=O)Nc1ccc(Cc2ccccc2)cc1`, the figure is 71.7%; as for `COc1cc(/C=N/NC(=O)Cn2c(C(C)C)nc3ccccc32)ccc1O`, 97.6%.
As for `O=C(Nc1cccc(C(F)(F)F)c1)Nc1cccc(C(F)(F)F)c1`, the figure is -72.5% (active).
